Rin1 Abl inh: inhibitors of human Rin1-Abl protein interaction; TR-FRET Rin1/Abl binding, biochemical; inhibition, % at 7.35 µM; 360,000 compounds, 0.4% hits; in the data active means inhibition above about 5%, passing the limit was not always enough
Target sequence (P00519 whole entry, looked up): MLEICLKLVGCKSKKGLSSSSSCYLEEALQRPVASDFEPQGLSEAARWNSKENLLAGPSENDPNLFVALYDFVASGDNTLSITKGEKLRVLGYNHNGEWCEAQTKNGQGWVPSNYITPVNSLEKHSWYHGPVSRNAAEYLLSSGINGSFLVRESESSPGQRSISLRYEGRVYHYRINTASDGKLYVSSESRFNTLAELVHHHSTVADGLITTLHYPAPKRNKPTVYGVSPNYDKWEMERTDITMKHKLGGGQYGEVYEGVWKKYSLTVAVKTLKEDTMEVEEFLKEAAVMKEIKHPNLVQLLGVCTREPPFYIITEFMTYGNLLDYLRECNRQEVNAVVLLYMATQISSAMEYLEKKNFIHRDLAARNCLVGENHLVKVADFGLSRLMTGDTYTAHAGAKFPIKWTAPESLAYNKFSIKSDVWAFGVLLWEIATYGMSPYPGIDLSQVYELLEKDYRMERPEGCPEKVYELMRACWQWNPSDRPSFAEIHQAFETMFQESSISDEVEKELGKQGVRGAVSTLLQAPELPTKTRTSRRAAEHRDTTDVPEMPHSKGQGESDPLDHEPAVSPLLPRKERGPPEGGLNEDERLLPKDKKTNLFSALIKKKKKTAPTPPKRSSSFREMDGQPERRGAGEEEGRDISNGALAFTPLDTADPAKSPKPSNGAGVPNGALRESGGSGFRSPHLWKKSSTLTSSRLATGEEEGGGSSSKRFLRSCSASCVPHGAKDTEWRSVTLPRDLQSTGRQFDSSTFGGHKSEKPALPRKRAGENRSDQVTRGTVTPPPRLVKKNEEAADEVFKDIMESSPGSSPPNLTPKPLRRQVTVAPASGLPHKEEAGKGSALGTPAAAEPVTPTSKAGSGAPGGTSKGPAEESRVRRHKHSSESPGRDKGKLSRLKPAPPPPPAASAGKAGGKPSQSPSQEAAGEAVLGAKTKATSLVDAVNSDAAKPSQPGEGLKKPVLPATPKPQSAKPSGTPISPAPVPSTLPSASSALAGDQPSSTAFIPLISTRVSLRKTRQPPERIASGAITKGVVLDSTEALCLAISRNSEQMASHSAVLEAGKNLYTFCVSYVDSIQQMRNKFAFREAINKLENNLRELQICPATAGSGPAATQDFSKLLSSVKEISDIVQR
Target sequence (Q13671 whole entry, looked up): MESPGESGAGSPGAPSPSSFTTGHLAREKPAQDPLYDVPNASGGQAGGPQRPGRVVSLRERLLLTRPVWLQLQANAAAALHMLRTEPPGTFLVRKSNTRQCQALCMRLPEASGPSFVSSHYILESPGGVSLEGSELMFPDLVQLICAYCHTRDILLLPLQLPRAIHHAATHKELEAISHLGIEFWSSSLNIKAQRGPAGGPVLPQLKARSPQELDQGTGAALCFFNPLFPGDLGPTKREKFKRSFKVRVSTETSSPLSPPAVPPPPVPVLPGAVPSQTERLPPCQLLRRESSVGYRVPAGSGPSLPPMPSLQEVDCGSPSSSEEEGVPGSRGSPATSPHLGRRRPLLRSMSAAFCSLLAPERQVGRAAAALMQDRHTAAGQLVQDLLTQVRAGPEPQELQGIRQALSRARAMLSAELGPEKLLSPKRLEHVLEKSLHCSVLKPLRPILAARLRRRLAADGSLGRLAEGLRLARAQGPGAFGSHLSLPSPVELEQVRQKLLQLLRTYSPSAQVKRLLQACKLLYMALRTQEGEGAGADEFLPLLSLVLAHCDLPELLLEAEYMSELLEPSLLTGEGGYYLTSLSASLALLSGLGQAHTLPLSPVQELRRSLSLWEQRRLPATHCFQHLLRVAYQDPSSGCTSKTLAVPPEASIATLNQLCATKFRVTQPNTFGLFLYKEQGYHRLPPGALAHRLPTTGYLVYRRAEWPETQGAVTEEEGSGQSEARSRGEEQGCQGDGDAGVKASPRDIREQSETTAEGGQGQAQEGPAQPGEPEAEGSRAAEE
ARNT TACC3 PPI: ARNT/TACC3 interaction disruption; 390,000 compounds, 0.66% hits; AlphaScreen His-ARNT PAS-B/GST-TACC3 binding, luminescence; TACC3 fragment carries E629A point mutation; AID 623870; inhibition, % at 9.99 µM; Q9Y6A5;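 active means mean inhibition of replicates at least 50% and at least half of replicates each reaching 50%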
sPLA2-III inh: Blocks human group III sPLA2 activity. QFRET BODIPY PC-A2 liposome hydrolysis, fluorescence. inhibition, % at 12.2 µM. 370,000 compounds, 0.56% hits. AID 743126;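 active means inhibition above mean plus 3 SD of compounds lying within the high and low control bounds, cut at about 19% in these data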
AI-2 QS mod: Vibrio harveyi AI-2 quorum sensing modulation; 300,000 compounds, 0.4% hits; AID 2094; activity change, % at 7.5 µM; Vibrio harveyi JMH597 AI-2 luminescence/OD600 ratio, 9 h; active compounds read low; strain lacks LuxN and CqsS sensors; 0 = neutral-control median; in the data active means activity change below about -75%, passing the limit was not always enough;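 further: luminescence divided by OD600 gain over 9 h not by final OD600 alone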
hGIII sPLA2 conf: human GIII-sPLA2 inhibition, confirmation; 2,000 compounds, 34% hits; shares compounds with sPLA2-III inh; recombinant hGIII-sPLA2, BODIPY PC-A2 QFRET fluorescence; AID 743280; inhibition, % at 12.2 µM;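 active means mean inhibition across triplicates above the hit cutoff set in the earlier primary screen, cut at about 19% in these data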
535nm interf: 535nm fluorescence interference, HGIII-sPLA2 counter-screen; shares compounds with sPLA2-III inh; BODIPY FL product fluorescence interference, QFRET; inhibition, % at 12.2 µM; 2,000 compounds, 8.5% hits;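 active means average inhibition above the solvent-only control mean plus 3 SD, cut at about 6% in these data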
BODIPY interf DR: counter-screen for HGIII-sPLA2 inhibitors: 535nm fluorescence interference, dose response | shares compounds with sPLA2-III inh | BODIPY FL product fluorescence interference, cell-free | IC50, µM | 240 tested, under 10 active | AID 743455;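 active means IC50 at or below 10 µM; inactive means IC50 above 10 µM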
Hits are given with their value. A selection: hits, their analogues and other compounds. The true share with any hit is near 1.5%.

`O=c1c2cc([N+](=O)[O-])cc([N+](=O)[O-])c2[nH]n1-c1ccccc1` gave Rin1 Abl inh inactive, ARNT TACC3 PPI inactive, sPLA2-III inh 21, AI-2 QS mod inactive, hGIII sPLA2 conf 27 and 535nm interf inactive.
Screening COC(=O)C1=C(C)NC2=C(C(=O)CC(C)(C)C2)C1c1cnn(C)c1C (stereo not drawn) returned Rin1 Abl inh inactive, ARNT TACC3 PPI inactive, sPLA2-III inh 21, AI-2 QS mod inactive, hGIII sPLA2 conf inactive and 535nm interf inactive.
`C=CCN1C=C/C(=C\C=C(C#N)C#N)c2ccccc21` gave Rin1 Abl inh inactive, ARNT TACC3 PPI inactive, sPLA2-III inh 28, AI-2 QS mod inactive, hGIII sPLA2 conf 48 and 535nm interf 13.
`S=C1NC2(CCCCC2)Cc2ccccc21` gave Rin1 Abl inh inactive, ARNT TACC3 PPI inactive, sPLA2-III inh 21, AI-2 QS mod inactive, hGIII sPLA2 conf inactive and 535nm interf inactive.
CNC(=O)C[C@@H]1CC[C@H]2[C@@H](COC[C@H](O)CN2Cc2ccncc2)O1 was read as ARNT TACC3 PPI inactive.
For Cc1cc(C)nc(SCc2ccc(C(=O)N/N=C/c3cccc(O)c3O)cc2)n1 the results were Rin1 Abl inh inactive, ARNT TACC3 PPI inactive, sPLA2-III inh 26, AI-2 QS mod inconclusive, hGIII sPLA2 conf 38, 535nm interf inactive and BODIPY interf DR inactive.
Screening Cc1ccc(Nc2n[nH]c(=S)s2)c(C)c1 returned Rin1 Abl inh inactive, sPLA2-III inh 20, hGIII sPLA2 conf 30, 535nm interf inactive and BODIPY interf DR inactive.
C/C(=N\N=C(c1ccccc1)c1ccccc1)c1cccs1 was read as Rin1 Abl inh inactive, ARNT TACC3 PPI inactive, sPLA2-III inh inactive and AI-2 QS mod inactive.
CC(C)CC#Cc1cnc2c(c1)C(=O)N([C@@H](C)CO)C[C@@H](C)[C@H](CN(C)Cc1ccccn1)O2 was read as ARNT TACC3 PPI inactive.
Screening COc1ccc(NC(=O)N(C)C[C@H]2Oc3ccc(NS(C)(=O)=O)cc3C(=O)N([C@@H](C)CO)C[C@@H]2C)cc1 returned ARNT TACC3 PPI inactive.
`O=C(CNc1cc([N+](=O)[O-])ccc1NCCO)Nc1cccc(S(=O)(=O)N2CCCCC2)c1` gave Rin1 Abl inh inactive, ARNT TACC3 PPI inactive and sPLA2-III inh inactive.
For O=C1NC(c2ccc(Br)cc2)Nc2sc3c(c21)CCC3 (stereo not drawn) the results were Rin1 Abl inh inactive, ARNT TACC3 PPI inactive, sPLA2-III inh inactive and AI-2 QS mod inactive.
`Oc1ccc(-c2csc(Nc3cccc4ccccc34)n2)cc1O` gave Rin1 Abl inh inactive, ARNT TACC3 PPI inactive, sPLA2-III inh 21, AI-2 QS mod inactive, hGIII sPLA2 conf inactive and 535nm interf 11.
For CC1CN(C(=S)NC(=O)c2ccco2)CC(C)O1 (stereo not drawn) the results were Rin1 Abl inh inactive, ARNT TACC3 PPI inactive, sPLA2-III inh 22, AI-2 QS mod inactive, hGIII sPLA2 conf inactive and 535nm interf inactive.
`CN1CCN(C(=O)C[C@H]2CC[C@@H]3[C@H](COC[C@@H](O)CN3CC3CC3)O2)CC1` gave ARNT TACC3 PPI inactive.
Screening N#CCC[C@@H]1CC[C@]2(CCCN(Cc3ccc(Br)cc3)C2)O1 returned sPLA2-III inh 22, hGIII sPLA2 conf inactive and 535nm interf inactive.
O=C1CCC(=O)N1c1ccc(CSc2nc3ccccc3[nH]2)cc1 was read as Rin1 Abl inh inactive, ARNT TACC3 PPI inactive, sPLA2-III inh inactive and AI-2 QS mod inactive.
CC(C)(C)C(=O)NC(=S)Nc1ccc(F)cc1 was read as Rin1 Abl inh inactive, ARNT TACC3 PPI inactive, sPLA2-III inh 23, AI-2 QS mod inactive, hGIII sPLA2 conf inactive and 535nm interf inactive.
Screening CC1CC(C)CN(S(=O)(=O)c2ccc(C(=O)Nc3nnc(C4CC4)o3)cc2)C1 (stereo not drawn) returned Rin1 Abl inh inactive, ARNT TACC3 PPI inactive, sPLA2-III inh inactive and AI-2 QS mod inactive.
`CCN(CC)CCN1CCn2c3c(c4cc(C)ccc42)CCCC31` (stereo not drawn) gave Rin1 Abl inh inactive, sPLA2-III inh 23, AI-2 QS mod inactive, hGIII sPLA2 conf inactive and 535nm interf inactive.
Screening CCC(=O)N[C@H]1CC[C@@H](CCn2cc(-c3cccc(OC)c3)nn2)O[C@H]1CO returned ARNT TACC3 PPI inactive.
For O=S(=O)(N[C@@H]1CC[C@H](CCn2cc(-c3cccc(F)c3)nn2)O[C@H]1CO)c1ccccc1 the results were ARNT TACC3 PPI inactive.
CCN1CCN(c2cc(N3CCN(C(=O)c4ccco4)CC3)c3c4c(onc24)-c2ccccc2C3=O)CC1 was read as Rin1 Abl inh inactive, ARNT TACC3 PPI inactive and AI-2 QS mod inactive.
For CCSc1ncc(Cl)c(C(=O)Nc2ccccc2OC)n1 the results were Rin1 Abl inh inactive, ARNT TACC3 PPI inactive, sPLA2-III inh 21, AI-2 QS mod inactive, hGIII sPLA2 conf inactive and 535nm interf inactive.
`O=C(COC(=O)c1cc(=O)c2ccccc2o1)Nc1ccc2ccccc2c1` gave Rin1 Abl inh inactive, ARNT TACC3 PPI inactive, sPLA2-III inh 22, AI-2 QS mod inactive, hGIII sPLA2 conf inactive and 535nm interf inactive.
For C[C@@H]1CN([C@H](C)CO)C(=O)Cc2cc(NS(=O)(=O)c3ccc(Cl)cc3)ccc2O[C@@H]1CN(C)C(=O)NC1CCCCC1 the results were ARNT TACC3 PPI inactive.
Screening CCCC[C@@H](CNC)NC[C@H](NCCCCC1CCCCC1)C(C)C returned Rin1 Abl inh inactive, ARNT TACC3 PPI inactive, sPLA2-III inh 29, AI-2 QS mod inactive, hGIII sPLA2 conf inactive and 535nm interf inactive.
For CO[C@@H]1CN(C)C(=O)c2cc(NS(C)(=O)=O)ccc2OC[C@H](C)N(C)C[C@@H]1C the results were ARNT TACC3 PPI inactive.
Screening C[C@H]1CN([C@@H](C)CO)C(=O)c2cc(C#CC3CC3)cnc2O[C@H]1CN(C)S(=O)(=O)c1cccc(F)c1 returned ARNT TACC3 PPI inactive.
Screening O=C(CCc1ccccc1)NC(c1cccs1)c1cc(Cl)c2cccnc2c1O (stereo not drawn) returned Rin1 Abl inh inactive, ARNT TACC3 PPI inactive, sPLA2-III inh 23, AI-2 QS mod inactive, hGIII sPLA2 conf inactive and 535nm interf inactive.
CC(=O)Nc1sc(N/N=C\c2cccc(Cl)c2)nc1-c1cccs1 was read as Rin1 Abl inh inactive, ARNT TACC3 PPI inactive, sPLA2-III inh 25, AI-2 QS mod inactive, hGIII sPLA2 conf 35 and 535nm interf 14.
`O=C(CSc1cccc2cccnc12)N/N=C/c1ccc(O)cc1` gave Rin1 Abl inh inactive, ARNT TACC3 PPI inactive, sPLA2-III inh inactive and AI-2 QS mod inactive.
For CCCCn1c(=O)nc2n(-c3ccc(Cl)cc3)c3ccccc3cc-2c1=O the results were Rin1 Abl inh inactive, ARNT TACC3 PPI inactive, sPLA2-III inh 25, AI-2 QS mod inactive, hGIII sPLA2 conf inactive and 535nm interf inactive.
`C[C@@H]1CN([C@H](C)CO)C(=O)c2cc(-c3ccccc3)cnc2O[C@@H]1CN(C)C(=O)NC1CCCC1` gave ARNT TACC3 PPI inactive.
CCCCC(=O)NC(c1ccccc1)c1ccc2cccnc2c1O (stereo not drawn) was read as Rin1 Abl inh inactive, ARNT TACC3 PPI inactive and sPLA2-III inh inactive.
